Biological target: AMP-activated protein kinase, AMPK (Homo sapiens) (UniProt P54646+O43741+P54619+Q9UGJ0+Q9Y478+Q13131+Q9UGI9)
Experiment: AMP-dependent Kinase enzyme assay. An in vitro enzyme assay that detects ADP turnover that is directly proportional to AMPK activity. This uses naive AMPK that is activated during the assay with MK-8722
Format: functional
Set-up: scale not given: direction of the effect not stated beside the values
Settings: 30 µM

Row | SMILES | Percent Effect [%]
1 | CC(=O)NC1CCCN(c2nc3ccccc3cc2CO)C1 (stereo not given) | 3.71
2 | CNC(=O)c1[nH]nc2c1CN(c1cc(C3CCCNC3)nc(C)n1)CC2 (stereo not given) | 18.4
3 | Cc1cc(=O)n2nc(Oc3ccc(Cl)c(C)c3)sc2n1 | -6.95
4 | NC(=O)COc1cccc(Cn2cc(Br)cn2)c1 | 3.8
5 | CC1(C)CN(Cc2ccncc2)CCS1(=O)=O | -9.12
6 | CNS(=O)(=O)c1ccc(CN2CCN3CCNC(=O)C3C2)cc1 (stereo not given) | -3.21
7 | CCS(=O)(=O)N1CCCN(CCCOC)CC1 | 19
8 | CC(CN1CCOCC1)NC(=O)N1CCCC1 (stereo not given) | 12.9
9 | CC1(C)OC(=O)N(CC(=O)N2CCC(c3ccccc3Cl)C2)C1=O (stereo not given) | 8.7
10 | COCCN1C(=O)[C@H]2CC[C@@H]1CN(S(=O)(=O)c1ccc(OC)cc1)C2 | 13.1
11 | COC(=O)NCC(=O)N1CCCn2nc(CN3CC[C@H](F)C3)cc2C1 | 5.46
12 | COC(=O)c1ccc(NC(=O)CCc2ccco2)cc1 | 20.9
13 | Cc1cc(C)n(C2CCN(C(=O)c3cn4ccsc4n3)C2)n1 (stereo not given) | -11.9
14 | CC1(c2ncc(CN(CC(=O)O)Cc3ccccc3)cn2)CCCCO1 (stereo not given) | 12.9
15 | O=C(NCC1CCS(=O)(=O)C1)N(Cc1ccncc1)C1CC1 (stereo not given) | -5.47
16 | CC(c1nc(C2CC2)no1)N1CCc2c(ncn2C2CC2)C1 (stereo not given) | 11.4
17 | COCc1ncc(CN2CCC3(CCC(=O)N(CC(C)O)C3)CC2)cn1 (stereo not given) | -3.44
18 | COc1ccc(-c2cc3nc(CCNC(=O)C4CC4)nn3cn2)cc1 | -2.76
19 | Cn1ncc2c1CCCC2NCc1ccc(OCc2cccnc2)cc1 (stereo not given) | 2.53
20 | CCn1cnnc1CNC(=O)c1ccc(Br)cc1F | -10.5

Row | SMILES | Percent Effect [%]
21 | NC(=O)CC1CCCN(c2cncc(OCc3ccccc3)n2)C1 (stereo not given) | 20.7
22 | Cc1cc(NC(=O)C(C)NCCn2cccn2)no1 (stereo not given) | -0.416
23 | O=S(=O)(c1cn[nH]c1)N1CCCC(O)(CN2CCOCC2)CC1 (stereo not given) | 13.3
24 | CCOc1ccc(Oc2cc(CN)ccn2)cc1 | -43.1
25 | COc1ccc(C(=O)NCc2ccco2)nn1 | -4.45
26 | N#Cc1cccc(N2CCC(CO)(CCCc3ccccc3)CC2)n1 | 6.03
27 | Cn1cc(C(=O)NCCc2ccc(OC3CCCC3)cc2)ccc1=O | 0.292
28 | O=C(NC1CC1)c1nc(Cn2c(C(F)F)nc3ccccc32)no1 | 10.9
29 | CC(C)c1nccc(CN(C)Cc2cnn(-c3ccccc3)c2)n1 | -5.06
30 | Cc1nn(C)cc1C(=O)N1CCC(C(=O)c2nc3ccccc3s2)CC1 | 20.7
31 | Cc1ccc(CN(C(=O)NCC2CCCO2)C2CC2)o1 (stereo not given) | -2.62
32 | CCOCCC(=O)NC(c1noc(C)n1)c1ccccc1F (stereo not given) | 1.15
33 | COCCCS(=O)(=O)N1CCN(Cc2cccn2C)CC1 | 2.25
34 | Cc1cnn(C2CN(CC(O)COc3ccc(C#N)cc3)C2)c1 (stereo not given) | -78.4
35 | COC(=O)c1ccc(N(C(=O)c2cc(Cl)ccn2)C(C)C)c(C)c1 | -4.91
36 | CCCN(Cc1nnnn1C1CC1)CC1COc2ccccc2O1 (stereo not given) | 7.59
37 | Fc1cccc(-c2n[nH]cc2-c2nc(CN3CCOCC3)no2)c1 | 5.95
38 | Cc1noc(C)c1CNCC1CNc2ccnn2C1 (stereo not given) | -0.962
39 | CC(C)N1CCC(CC(=O)NCCc2cc(O)ncn2)CC1 | -10.1
40 | CC(C)(C)NC(=O)CN1CCCNCC1 | -0.0888
